Assay results taken from PubChem BioAssay (NCATS).
Results filed as inconclusive are left out. Active and inactive are the calls of the source. Unless noted, the call rests on the fitted dose curve; in most records, active means well fitted inhibition curve with a large enough effect; inconclusive means small, poorly fitted or top-dose-only effect; inactive means flat fitted curve, though single readings scatter.

System: not listed separately
Test: qHTS Assay for Identification of Small Molecule Agonists for Hypoxia Response Element Signaling Pathway (AID 914; active means well fitted activation curve with a large enough effect in the signal ratio, with a control signal flat, not every such curve was filed as active; the % refers to the signal ratio; on activation: % of control where 0% means no effect)
Details: ME-180 (cervical carcinoma) HRE-bla reporter, beta-lactamase ratio, CoCl2, 17 h; activation: hits give high values
How it was run: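 Positive modulation of EC50 CoCl2-induced hypoxia response element signaling is measured in ME-180 cells with a beta-lactamase reporter. Compounds are titrated, incubation runs 17 hours, and %Activity derives from the blue/green ratio.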
Potency means the concentration at half of the fitted maximal effect.

Potency, active:
CCNc1ncc2nc(-c3cn(C)c4ccccc34)c(=O)n(Cc3ccc(F)cc3)c2n1 2.51 µM
Cn1c(=O)c(-c2ccc(F)cc2)nc2cnc(N3CCOCC3)nc21 2.51 µM
O=c1c(-c2ccc(Cl)cc2)nc2cnc(Nc3ccccc3)nc2n1C[C@H]1CCCO1 0.126 µM
CCNc1ncc2nc(-c3cc(F)cc(F)c3)c(=O)n(CCc3ccccc3)c2n1 1 µM

activation, inactive:
O=c1c(CCc2ccccc2)nc2cnc(N3CCOCC3)nc2n1CCc1ccccc1 -4.33%

Molecular target: Dual specificity protein kinase CLK4 (Homo sapiens) (UniProt Q9HAZ1)
Test: qHTS Assay for Inhibitors of CDC-like Kinase 4 (Kinase-Glo Assay) (AID 1770); further: nearly all actives have a fitted effect of over 65% in size
Details: recombinant Clk4, Kinase-Glo ATP depletion luminescence; series mostly up to 66.7 µM
How it was run: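 Readout: Kinase-Glo luminescence from ATP left after a 4.5 h room-temperature reaction of 25 nM Clk4 with 100 uM RS peptide and 1 uM ATP (final). Buffer: 25 mM Tris pH 7.5, 10 mM MgCl2.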

Chain of Dual specificity protein kinase CLK4 (Homo sapiens) (Q9HAZ1 whole entry, looked up): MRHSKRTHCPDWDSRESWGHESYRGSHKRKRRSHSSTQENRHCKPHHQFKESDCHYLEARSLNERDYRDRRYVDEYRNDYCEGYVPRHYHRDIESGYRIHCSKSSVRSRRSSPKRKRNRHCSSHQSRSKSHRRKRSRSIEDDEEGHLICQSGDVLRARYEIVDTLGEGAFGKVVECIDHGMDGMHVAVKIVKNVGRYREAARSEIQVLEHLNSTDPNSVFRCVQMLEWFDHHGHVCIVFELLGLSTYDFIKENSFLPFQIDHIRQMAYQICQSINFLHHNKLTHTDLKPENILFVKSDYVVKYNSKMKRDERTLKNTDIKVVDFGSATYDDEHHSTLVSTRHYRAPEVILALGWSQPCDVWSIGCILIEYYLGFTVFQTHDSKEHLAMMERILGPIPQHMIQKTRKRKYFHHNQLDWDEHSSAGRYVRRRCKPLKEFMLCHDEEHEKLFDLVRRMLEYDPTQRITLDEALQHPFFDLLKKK

Potency, inactive:
CCNc1ncc2nc(-c3cn(C)c4ccccc34)c(=O)n(Cc3ccc(F)cc3)c2n1
N#CCCn1c(=O)c(-c2ccccc2)nc2cnc(Nc3ccccc3)nc21
CN(C)c1ncc2nc(-c3cccs3)c(=O)n(-c3ccccc3)c2n1
COc1ccc(-c2nc3cnc(OC)nc3n(C)c2=O)cc1
COc1ncc2nc(-c3cccs3)c(=O)n(Cc3ccc(F)cc3)c2n1
COc1cccc(Cn2c(=O)cnc3cnc(OC)nc32)c1
COCCn1c(=O)c(-c2cccs2)nc2cnc(OC)nc21
COc1ccc(CNc2ccnc(-c3c(C)noc3C)n2)c(OC)c1
COc1cccc(Cn2c(=O)cnc3cnc(OCc4ccccc4)nc32)c1

Potency, active:
COc1cccc(-c2nccc(NCc3cccnc3)n2)c1 7.08 µM
Cc1cnc(CNc2ncnc3ccc(-c4ccc5c(c4)OCO5)cc23)cn1 0.282 µM
CNc1nc(-c2c(C)noc2C)nc2ccccc12 17.8 µM
